We go through 29 molecules from PubChem BioAssay AID651593 (National Center for Advancing Translational Sciences (NCATS), 2012).

Screen size: about 1,100 compounds; about 860 (78%) were called active. Another 19% or so got no clear call; they are omitted. The call rests on the fitted dose curve; in most records, active means well fitted activation curve with a large enough effect; inconclusive means small, poorly fitted or top-dose-only effect; inactive means flat fitted curve, though single readings scatter. The set was probably picked from earlier hits. This is one part of the list.
Potency means the concentration at half of the fitted maximal effect.

This assay can be described thus: qHTS of Nrf2 Activators: Hit Validation in Primary Assay. Further: nearly all actives have a fitted effect of over 70% in size. Particulars: Nrf2/ARE reporter cell assay; Potency: activation; series mostly up to 46.1 µM. The procedure, abridged:
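Luminescence from Steady-Glo lysis reagent, read after 30 min, reported ARE-luciferase activity in AREc32_fluc stable cells. Compounds were tested at several concentrations, incubated 24 h at 37 °C with 5% CO2 following overnight seeding.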
A general note: qHTS replaces the single test concentration by a dilution series.
Turning to `N#Cc1sc2nc(-c3ccccc3)cc(C(F)(F)F)c2c1N`, the Potency is 2.59 µM (active).

Take `CS(=O)(=O)Cc1nc2ccccc2oc1=O`: the Potency is 20.6 µM (active).

`C/C(=N\NC(=O)c1c[nH]c2ccccc12)c1ccco1`: the Potency was 3.66 µM (active).

As for `COC(=O)c1cc2nc(-c3ccccc3)cc(C(F)(F)F)n2n1`, the Potency was 6.51 µM (active).

As for `N/C(=N\OC(=O)/C=C/c1ccccc1)c1cccnc1`, the Potency was 20.6 µM (active).

Consider `C=CCn1c(=NC(=O)c2cc(Cl)sc2Cl)sc2cc(S(N)(=O)=O)ccc21`, for which the Potency was 2.31 µM (active).

Regarding `Cc1nn(C)c(C)c1/C=C(/C(=O)C(C)(C)C)n1cncn1`, the Potency was 11.6 µM (active).

As to `CCC(CC)c1nnc(NC(=O)/C=C/c2ccco2)s1`, the Potency was 1.46 µM (active).

With `C#CCSc1nc(-c2cccs2)ccc1C#N`, the Potency is 4.61 µM (active).

As for `COc1ccccc1NC(=O)/C=C\c1ccco1`, the Potency was 1.84 µM (active).

With `O=C1COc2ccc(C(=O)COC(=O)/C=C/c3ccco3)cc2N1`, the Potency was 2.06 µM (active).

Regarding `O=C(Nc1ccc2nsnc2c1)c1cccs1`, the Potency was 6.51 µM (active).

With `c1ccc2nc3c(ccc4ccccc43)cc2c1`, the Potency was 9.2 µM (active).

As for `c1ccc(-c2ccc3c(c2)NC(C2Nc4cc(-c5ccccc5)ccc4O2)O3)cc1` (centres undefined), the Potency result is “inactive”.

In the case of `Cc1ccccc1CS(=O)(=O)c1cnc2ccccc2n1`, the Potency was 16.4 µM (active).

`NC(=O)c1c(NC(=O)c2ccc([N+](=O)[O-])o2)sc2c1CCCC2`: the Potency is 2.91 µM (active).

Regarding `Clc1cccc(Cc2c(-c3ccco3)nc3c4ccccc4ccn23)c1`, the Potency was 8.2 µM (active).

Regarding `Oc1ccc(CNc2ccccc2O)cc1`, the Potency was 16.4 µM (active).

Regarding `Nc1c(Cl)cc(N=Nc2ccccc2)cc1Cl`, the Potency was 2.59 µM (active).

`O=C(CN1CCN(Cc2ccccc2)CC1)N/N=C\C=C/c1ccco1`: the Potency is 20.6 µM (active).

Turning to `O=c1[nH]ncc(N/N=C\c2cccs2)c1Cl`, the Potency is 20.6 µM (active).

`Cc1cc(O)c(NC(=O)c2cc([N+](=O)[O-])ccc2Cl)cc1C`: the Potency is 2.31 µM (active).

On to `Cn1c(=O)c2nc(-c3ccccc3)oc2c2ccccc21`, for which the Potency is 1.84 µM (active).

With `CN1CCN(c2sc(S(C)(=O)=O)nc2S(=O)(=O)c2ccc(Cl)cc2)CC1`, the Potency was 8.2 µM (active).

Consider `Cn1c(=O)c(C(=O)NNC(=O)c2ccccc2F)c(O)c2ccccc21`, for which the Potency was 2.31 µM (active).

With `Cc1ccc(-c2nc3cccnc3s2)cc1NC(=O)c1ccco1`, the Potency is 8.2 µM (active).

With `O=C(/C=C\c1ccc2c(c1)OCO2)CC1(O)C(=O)Nc2ccccc21` (centres undefined), the Potency was 23.1 µM (active).

For `COc1ccccc1Cc1c(-c2ccco2)nc2ccc(Cl)cn12`, the Potency was 16.4 µM (active).

Regarding `COc1cc2c(cc1NC(=O)c1cccc(F)c1)CCCC2`, the Potency was 2.59 µM (active).
